Assay results reported in PubChem BioAssay AID449 (The Scripps Research Institute Molecular Screening Center, 2006).
Screen size: about 56,000 compounds; about 320 (0.57%) were called active. The sample holds actives, similar compounds and a random draw of the others, so the mix is not that of the screen.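 Rule for the calls: active = activation above a cutoff set at the mean activation of all tested compounds plus 3 SD (cut at about 54% in these data); inactive = the rest, inconclusive results apart.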

Molecular target: Sphingosine 1-phosphate receptor 1 (Homo sapiens) (UniProt P21453)
Assay: activation or potentiation of human S1P1 signaling – cell-based, primary and confirmation screens, CRE-bla reporter, primary screen (AID 449);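 note: forskolin at 4 µM as EC80 and the EC20 agonist is SEW2871; 100% = SEW2871 at its EC100 plus forskolin at EC80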
Details: S1P1 CRE-bla cells, forskolin, beta-lactamase FRET, potentiator mode, at 9.5 µM, stronger effect = higher value, 100% = saturating reference agonist, 0% = basal, S1P1 agonist co-added at EC20, 2 nM
[1] = measured here: confirmation screen, triplicate average

Chain of Sphingosine 1-phosphate receptor 1 (Homo sapiens) (P21453 whole entry, looked up): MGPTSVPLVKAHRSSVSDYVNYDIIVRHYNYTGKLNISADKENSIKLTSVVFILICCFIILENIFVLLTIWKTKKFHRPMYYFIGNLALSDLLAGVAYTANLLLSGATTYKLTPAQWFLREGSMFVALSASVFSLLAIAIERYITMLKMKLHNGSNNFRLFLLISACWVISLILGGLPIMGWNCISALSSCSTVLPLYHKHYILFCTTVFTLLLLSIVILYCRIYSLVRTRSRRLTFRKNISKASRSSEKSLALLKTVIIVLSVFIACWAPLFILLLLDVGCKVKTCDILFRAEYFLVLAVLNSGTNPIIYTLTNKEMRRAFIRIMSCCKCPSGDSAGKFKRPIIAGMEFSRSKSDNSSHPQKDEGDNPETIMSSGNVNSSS

Row | Structure (SMILES) | activation | activation [1]
1 | COc1ccc(OC)c2sc(NC(=O)C3COc4ccccc4O3)nc12 (configuration not stated) | -1.3% (inactive) | –
2 | COc1ccc(-c2c(C)nn3c(N4CCC(C(=O)N5CCCCC5)CC4)cc(C)nc23)cc1OC | -7.7% (inactive) | –
3 | O=C(NCc1ccc(Cl)c(Cl)c1)c1cccnc1 | 10.2% (inactive) | –
4 | Cc1nc2c(c(=O)n1Cc1ccco1)c1nc3ccccc3nc1n2Cc1ccccc1 | 2.5% (inactive) | –
5 | Cn1c(=O)c2c(nc(SCCNS(=O)(=O)c3ccccc3)n2C)n(C)c1=O | -18.9% (inactive) | –
6 | c1nnc2c3c4c(sc3ncn12)CCC4 | -8.2% (inactive) | –
7 | CC1CCCN(Cc2nc3c(c(=O)n(C)c(=O)n3C)n2Cc2cccc3ccccc23)C1 (configuration not stated) | 10.7% (inactive) | –
8 | Cc1ccc(Cn2c(NC(=O)c3ccco3)nc3ccccc32)cc1 | -7.4% (inactive) | –
9 | CCOc1ncccc1C(=O)OCc1cn2cc(Cl)ccc2n1 | -55.2% (inactive) | –
10 | CCCc1nc(SCC(=O)Nc2ccccc2OC)c2c(=O)n(C)c(=O)n(C)c2n1 | -6% (inactive) | –
11 | CCc1ccccc1NC(=O)c1cccs1 | -18.1% (inactive) | –
12 | CCCC(=O)N1c2ccccc2NC2=C(C(=O)CCC2)C1c1ccc(F)cc1 (configuration not stated) | -9.6% (inactive) | –
13 | COc1ccccc1N1CCN(Cc2nnnn2CCc2ccccc2)CC1 | -1.7% (inactive) | –
14 | COc1ccc(CCNC(=O)CN2CCC(n3nnc4cc(F)ccc43)CC2)cc1OC | -19.7% (inactive) | –
15 | CSc1nnc(CNC(=O)c2ccccc2)n1-c1ccc(F)cc1 | -11.1% (inactive) | –
16 | CN(C)/C=C1/C(=O)Nc2ccccc21 | -14.3% (inactive) | –
17 | COC(=O)c1ccc2c(=O)n(CC3CCCO3)c(=S)[nH]c2c1 (configuration not stated) | -12.1% (inactive) | –
18 | CN1CCN(c2ccc(NC(=O)COc3ccc(Cl)cc3Cl)cc2)CC1 | -9.3% (inactive) | –
19 | O=C(c1cc(-c2ccccc2O)on1)N1CCCC1 | -19% (inactive) | –
20 | COc1ccc(C)c2sc(=NC(=O)c3ccc(C#N)cc3)n(C)c12 | -12.3% (inactive) | –
21 | CC(=O)Nc1ccc(S(=O)(=O)N2CCN(C3CCCCCCC3)CC2)cc1 | -11.9% (inactive) | –
22 | COC(=O)c1sc(NC(=O)c2csc3c2CCCC3)nc1C | 8.7% (inactive) | –
23 | CCOC(=O)N1CCN(C(=O)C2CCCN(c3ncnc4c3sc3cccc(F)c34)C2)CC1 (configuration not stated) | -8.7% (inactive) | –
24 | CC(C)(C)NC(=O)C(c1ccco1)N(Cc1ccc2c(c1)OCO2)C(=O)Cn1nnc2ccccc21 (configuration not stated) | 11.2% (inactive) | –

Row | Structure (SMILES) | activation | activation [1]
25 | COCCOC(=O)C1=C(C)N=c2s/c(=C\c3cccs3)c(=O)n2C1c1cccs1 (configuration not stated) | 2.2% (inactive) | –
26 | CCCOC(=O)c1cc2ccccc2oc1=O | -2.5% (inactive) | –
27 | Cc1ccc(-n2ncc3c(N4CCN(c5ccc(F)cc5)CC4)ncnc32)c(C)c1 | -9.5% (inactive) | –
28 | O=C1CCCN1CCCNc1ncnc2c1[nH]c1ccccc12 | 6.8% (inactive) | –
29 | COc1cc(=O)[nH]c(=O)n1C(=O)Cc1ccccc1 | -7.8% (inactive) | –
30 | Cn1cc(S(=O)(=O)N2CCC(Cc3ccccc3)CC2)c(=O)n(C)c1=O | -8.3% (inactive) | –
31 | COc1ccc(S(=O)(=O)N2CCN(C(=O)c3cccs3)CC2)cc1OC | 15.9% (inactive) | –
32 | CCCOc1ccc(-c2nc(N)n[nH]2)cc1 | 5.2% (inactive) | –
33 | Cc1ccc2c(c1)c1ncn(CCC3=CCCCC3)c(=O)c1n2C | -12.4% (inactive) | –
34 | O=C(CSCc1cccs1)N1CCCC1 | -22.9% (inactive) | –
35 | COc1ccc(-n2nnc3c(=O)n(CC(=O)N4CCC(Cc5ccccc5)CC4)cnc32)cc1 | 18.2% (inactive) | –
36 | CC(C)OC(=O)c1sc2nc3c(cc2c1N)C(=O)CCC3 | -1.6% (inactive) | –
37 | COc1ccc(CCNc2ncnc3nc[nH]c23)cc1OC | -11.4% (inactive) | –
38 | Nc1nnc(C2CCCC2)s1 | -4.9% (inactive) | –
39 | Cc1cc(N2CCN(Cc3ccc4c(c3)OCO4)CC2)n2ncnc2n1 | 3.4% (inactive) | –
40 | COC(=O)C(C)n1cnc2c(nnn2-c2cccc(Cl)c2)c1=O (configuration not stated) | -14.1% (inactive) | –
41 | CCNC(=O)N1CCNC(=O)C1CC(=O)Nc1ccc(C(=O)OCC)cc1 (configuration not stated) | -11.5% (inactive) | –
42 | CC(C)CCNC(=O)CCNS(=O)(=O)c1ccc(Cl)cc1 | 12.2% (inactive) | –
43 | O=C(Cn1cnc2c(cnn2-c2ccc(F)cc2)c1=O)NCCc1ccccc1 | -3.5% (inactive) | –
44 | CCn1c(SCCC(C)C)nnc1-c1c[nH]c2ccccc12 | 33% (inactive) | –
45 | CCC(CC)c1nnc(NS(=O)(=O)Cc2ccccc2)s1 | -23.9% (inactive) | –
46 | CC[C@H]1CN2CCc3cc(OC)c(OC)cc3[C@@H]2C[C@@H]1C[C@H]1NCCc2cc(OC)c(OC)cc21 | 131% (active) | 101%
47 | CC(NC(=O)c1ccc(Cl)cc1)C(=O)N1CCCCC1 (configuration not stated) | -2% (inactive) | –
48 | CCc1cc(=O)oc2cc(OCC(=O)N3CCCc4ccccc43)ccc12 | -15.5% (inactive) | –

Row | Structure (SMILES) | activation | activation [1]
49 | O=c1oc2c(CN3CCCCC3)c(O)ccc2c2c1CCCCC2 | -2.6% (inactive) | –
50 | COC(=O)c1cc(C(=O)CSc2nc(C)cc(C)n2)ccc1O | -13.3% (inactive) | –
51 | COc1ccc(-c2nnc(SCC(=O)c3cccs3)o2)c(OC)c1 | 8.5% (inactive) | –
52 | COC(=O)c1ccc(S(=O)(=O)c2ccc(C(=O)OC)s2)s1 | 1.7% (inactive) | –
53 | N#CCCN1CCN(S(=O)(=O)c2ccc(S(=O)(=O)NC3CCCCC3)cc2)CC1 | -9% (inactive) | –
54 | COc1ccc(OCC(=O)OCC(=O)Nc2ccc(S(=O)(=O)N3CCCCC3)cc2)cc1 | -8.9% (inactive) | –
55 | Fc1ccc(Br)cc1/C=N/n1cnnc1 | -20% (inactive) | –
56 | CCCN1CCN(C(=O)Cn2ncc3ccccc32)CC1 | -19.3% (inactive) | –
57 | O=C(NCCN1C(=O)C2C3C=CC(C3)C2C1=O)Nc1ccccn1 (configuration not stated) | 1.7% (inactive) | –
58 | O=C(Cc1cccs1)N1CCCC(c2nc(-c3ccc(S(=O)(=O)N4CCCC4)cc3)no2)C1 (configuration not stated) | 18.8% (inactive) | –
59 | Cc1ccnc(SCCn2c(N(C)Cc3ccccc3)nc3c2c(=O)n(C)c(=O)n3C)n1 | -31.4% (inactive) | –
60 | Fc1ccc2[nH]c3c(N4CCSCC4)ncnc3c2c1 | 73% (active) | 103%
61 | CCOC(=O)C1C(=O)NC(N2CCN(c3ccccc3)CC2)=NC1c1ccco1 (configuration not stated) | -4.8% (inactive) | –
62 | COc1ccc(-c2ccc(-c3noc(-c4ccncc4)n3)c(OC)n2)cc1 | -6.8% (inactive) | –
63 | Cc1c(C(=O)NCC2CCCO2)sc2nc(-c3ccccc3)cn12 (configuration not stated) | -17.8% (inactive) | –
64 | CC(C)OCCCNc1ncnc2c1[nH]c1ccc(F)cc12 | 91.1% (active) | 110%
65 | CC12COC3(C(=O)Nc4ccc(Cl)cn4)CC1CCC32C (configuration not stated) | -10.8% (inactive) | –
66 | COc1ccc(OC)c(C(=O)CSc2nnc(-c3cccs3)o2)c1 | -31.3% (inactive) | –
67 | COCCn1nnnc1C(c1ccccc1Cl)N1CCN(c2ccccc2OC)CC1 (configuration not stated) | -15.5% (inactive) | –
68 | CC1CSc2nnc(CCc3ccccc3)n21 (configuration not stated) | -14.3% (inactive) | –
69 | Cc1ccsc1C(=O)OCC(=O)c1cc(C)n(CC2CCCO2)c1C (configuration not stated) | 57% (active) | 84.7%
70 | CCOC(=O)CSC1=C(C#N)C(c2sccc2C)CC(=O)N1 (configuration not stated) | -11.6% (inactive) | –
71 | Cc1cc(C)nc(NC(=O)Nc2ccccc2C(F)(F)F)n1 | -24.3% (inactive) | –
72 | COc1cc(OC)cc(C(=O)Nc2ncc3c(n2)CC(C)(C)CC3=O)c1 | -4.2% (inactive) | –

Row | Structure (SMILES) | activation | activation [1]
73 | O=C(O)c1cccc2c1C(=O)N(C1CCCCC1)C2 | -25.1% (inactive) | –
74 | CCOc1ccc2[nH]c(=O)c(CN(CCCO)C(C)=O)cc2c1 | 2.1% (inactive) | –
75 | COc1ccc(OC)c(CNC(=O)CCc2nc(-c3cccs3)no2)c1 | 9.5% (inactive) | –
76 | CCOCC(=O)NCc1ccc2c(c1)cc(C)n2C | -18% (inactive) | –
77 | COc1ccc(CSc2nc(N3CCOCC3)c3c(c2C#N)CC(C)(C)OC3)cc1 | -11.9% (inactive) | –
78 | N#Cc1c2c(c(-c3ccccc3)[nH]c1=O)CCCC2 | -28.7% (inactive) | –
79 | O=c1c2ccccc2oc2nc3n(c(=O)c12)CCCS3 | -24.6% (inactive) | –
80 | Cn1c(=NC(=O)C2CC2)sc2cc(F)cc(F)c21 | 0.7% (inactive) | –
81 | COc1ccccc1-n1nnnc1S(=O)(=O)Cc1ccc(Cl)cc1 | 89.3% (active) | 76%
82 | CCN(CC)S(=O)(=O)c1ccc2nc(CSc3nnnn3-c3ccc(O)cc3)[nH]c2c1 | -21.4% (inactive) | –
83 | CCSC(C)CC1C/C(=N/O)c2c(C)noc2C1 (configuration not stated) | -5.8% (inactive) | –
84 | COc1ccccc1NC1=NC2(CCCC2)N=C(N)N1 | 5.5% (inactive) | –
85 | O=C(CN1CCOc2ccccc21)N1CCC(Cc2ccccc2)CC1 | 6% (inactive) | –
86 | CN(CCCC(=O)Nc1nccs1)S(=O)(=O)c1ccc(Cl)cc1 | 20.6% (inactive) | –
87 | COc1ccc(OC)c2c1sc(=NC(=O)CN1C(=O)CCC1=O)n2C | -15.9% (inactive) | –
88 | Cc1ccc(S(=O)(=O)C2(S(=O)(=O)c3ccc(C)cc3)CCCC2)cc1 | -19.8% (inactive) | –
89 | Cc1ccc(C2c3c(oc4ccc(C)cc4c3=O)C(=O)N2CCCN2CCOCC2)cc1 (configuration not stated) | 3.6% (inactive) | –
90 | COc1cccc(C2/C(=C(/O)c3ccc(F)cc3)C(=O)C(=O)N2CCN(C)C)c1 (configuration not stated) | -5.8% (inactive) | –
91 | O=S(N1CCCCCC1)C12CC3CC(CC(C3)C1)C2 (configuration not stated) | -13.3% (inactive) | –
92 | CSCCC(NC(=O)c1ccc(=O)n(C)n1)c1nc2ccccc2[nH]1 (configuration not stated) | -17.6% (inactive) | –
93 | CC(=O)N1CCN(C(=O)c2cccc(S(=O)(=O)Nc3ccc(C)cc3)c2)CC1 | -12.2% (inactive) | –
94 | Cc1cc(Cl)ccc1N1C(=O)CC(SCCC(=O)O)C1=O (configuration not stated) | 15% (inactive) | –
95 | Cc1ccc(C(c2sc3nc(C)nn3c2O)N2CCN(c3ccccc3)CC2)cc1 (configuration not stated) | -6.2% (inactive) | –
96 | COc1ccc(-n2c(C)cc(C(=O)CSc3nnc(-c4cccs4)o3)c2C)cc1 | 114% (active) | 111%
